Screens as filed in PubChem.
Rows were chosen to be rich in hits. Some 0.91% of all compounds tested hit in one or more screens of this group.
TexasRed fluor – alters Texas Red total fluorescence, flagging assay interference; TRb/SRC2 Texas Red total fluorescence interference; Potency, µM (titrated, usually from 106 µM), without a hit: at the highest dose fluorescence change, negative = quenching; hit rate 0.29% among 280,000; AID 1479; active = well fitted curve in either direction with a large enough effect; inconclusive = small, poorly fitted or top-dose-only effect
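Human TRβ ligand-binding domain (0.6 uM) and Texas Red SRC2 peptide (20 nM) in Tris buffer with 1 uM T3 and 5% DMSO were incubated with pinned compound for 5 hr at ambient temperature. Total fluorescence was computed as S + 2P (555/632 nm).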
WRN helicase inh – inhibitors of human WRN helicase; WRN helicase unwinding, fluorescent forked duplex, kinetic; Potency, µM (titrated, usually from 114 µM), without a hit: top-dose activity change, negative = inhibition, most hits filed as inhibitors; hit rate 0.46% among 360,000; note: nearly all actives have a fitted effect of over 55% in size
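WRN at 20 nM final preincubated with compound 15 min at room temperature; reaction started with 100 nM fluorophore/quencher forked duplex oligonucleotide and 2 mM ATP final. Unwinding followed kinetically by red fluorescence (ex 525, em 598 nm).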
TRb-SRC2 inh – TRbeta-SRC2 interaction inhibition. TRbeta-SRC2 peptide binding, fluorescence polarization; receptor liganded with 1 µM T3. Potency, µM (titrated, usually from 106 µM), for the others: top-dose activity change, negative = inhibition, actives largely listed as inhibitors. hit rate 0.065% among 280,000;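 note: plate controls were bound peptide for no effect and peptide without receptor for full effect; nearly all actives have a fitted effect of over 50% in size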
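Compounds were added to 0.6 uM TRb ligand-binding domain and 20 nM Texas Red-labeled SRC2 peptide in Tris buffer containing 1 uM T3, incubated 5 hr at ambient temperature, then read by fluorescence polarization.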
APE1 inh-1 – blocks human APE1 abasic DNA cleavage | AID 2517 | P27695 | recombinant APE1, TAMRA/BHQ-2 abasic DNA cleavage fluorescence | Potency, µM (titrated, usually from 65.8 µM), for the others: top-dose activity change, negative = inhibition, actives largely listed as inhibitors | hit rate 0.35% among 350,000;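 note: plate controls were vehicle for no effect and reference inhibitor for full effect; nearly all actives have a fitted effect of over 55% in size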
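Endonuclease cleavage of a quenched abasic-site DNA duplex (50 nM) by APE1 (0.75 nM) was tracked by TAMRA dequenching. Compounds were preincubated with enzyme 15 min at room temperature; data normalized to buffer-only and DMSO wells plus NSC13755 control.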
BLM helicase inh – inhibitors of human Bloom syndrome helicase BLM; Potency, µM (highest dose often 56.1 µM), without a hit: top-dose activity change, negative = inhibition, actives largely listed as inhibitors; P54132; hit rate 0.2% among 350,000; recombinant BLM DNA unwinding, fluorescence dequenching;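 note: plate controls were vehicle for no effect and no enzyme for full effect; nearly all actives have a fitted effect of over 35% in size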
RECQ1 inh – RECQ1 (human) helicase inhibition; RECQ1 DNA unwinding, red fluorescence kinetic read; hit rate 0.54% among 240,000; AID 2549; P46063; Potency, µM (top dose mostly 57.3 µM), for inactives: at the top dose activity, negative = inhibition, hits mostly inhibitors;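 note: plate controls were vehicle for no effect and no enzyme for full effect; nearly all actives have a fitted effect of over 30% in size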
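RECQ1T1 50 nM; forked duplex (20 bp + 30-nt ss tails) 200 nM, ATP 2 mM final; pH 8.0, 2 mM MgCl2, 2.5 ug/ml poly(dI-dC); 15 min compound preincubation; discontinuous kinetic read over 2 h at RT.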
DNA dye displace – DNA dye displacement counter-screen activity; Potency, µM (top dose mostly 28.5 µM), inactives show at the highest dose activity change, negative = inhibition, most hits filed as inhibitors; hit rate 7% among 480; DNA fluorescent dye displacement counterscreen, fluorescence; shares compounds with APE1 inh-1;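 note: loss of thiazole orange fluorescence as the dye is displaced from duplex DNA; 0% = ThO with dsDNA and no compound and -100% = ThO without dsDNA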
Endo IV inh – counter-screen for APE1 inhibitors: inhibitors of E. coli endonuclease IV; shares compounds with APE1 inh-1; E. coli Endo IV, fluorogenic AP-site DNA cleavage; Potency, µM (titrated, usually from 27.1 µM), inactives show top-dose activity change, negative = inhibition, usual class: inhibitors; hit rate 4% among 560; AID 2565;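 note: plate controls were uninhibited enzyme wells for no effect and no enzyme buffer wells for full effect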
APE1 inh-2 – APE1 (human) endonuclease inhibition, confirmation; hit rate 44% among 750; purified APE1, fluorogenic abasic-site DNA cleavage; shares compounds with APE1 inh-1; AID 2572; Potency, µM (doses to about 57.1 µM), inactives show at the highest dose activity change, negative = inhibition, most hits filed as inhibitors; note: nearly all actives have a fitted effect of over 30% in size
APE1 FP – APE1 (human) DNA binding inhibition, fluorescence polarization; shares compounds with APE1 inh-1; Potency, µM (highest dose often 28.5 µM), inactives show at the highest dose activity, negative = inhibition, most hits filed as inhibitors; APE1 binding to TAMRA-labelled double-stranded DNA, fluorescence polarization displacement; AID 2573; hit rate 7% among 480
* = called active by the depositor; i = inactive; u = inconclusive; x = no result given; ! = a repeat was not active; [ ] = another dose, or the depositor's remark. Unless noted, calls come from the whole dose curve; as a rule, active = well fitted curve in the direction sought with a large enough effect; inconclusive = small, poorly fitted or top-dose-only effect, or another doubt; inactive = no such curve, though single readings can be large; an effect the other way counts as inactive or inconclusive. Unless noted, % is set by controls: 0 for no effect and ±100 for the full control effect; potency is the fitted concentration of half-maximal effect.

SMILES	TexasRed fluor	WRN helicase inh	TRb-SRC2 inh	APE1 inh-1	BLM helicase inh	RECQ1 inh	DNA dye displace	Endo IV inh	APE1 inh-2	APE1 FP
CC(C)(C)c1ccccc1NC(=O)c1cnn2c(C(F)F)cc(-c3ccccc3)nc12	-16%	x	0%	x	-3%	x	x	x	x	x
Cc1ccc(S(=O)(=O)c2cc3c(=O)n4cccc(C)c4nc3n(Cc3ccco3)c2=N)cc1C	-6%	x	4%	u	-15%	-27%	x	x	x	x
Cn1c(C(C#N)C2=C(Cl)C(=O)N(c3ccccc3)C2=O)nc2ccccc21 (stereo unspecified)	u	x	45µM*	-5%	-23%	-14%	x	x	x	x
Clc1ccc(N2N=C(c3cccs3)CC2c2ccco2)cc1 (stereo unspecified)	-1%	-8%	-8%	12%	-11%	-18%	x	x	-31%	x
COc1ccc(C2NC(=O)NC(C)=C2C(=O)OC2CCC(C)CC2)cc1 (stereo unspecified)	x	-1%	x	6%	-8%	x	x	x	x	x
CC1CC(=O)c2c(cc3c(-c4c(O)cc(O)c5c(O)c6c(cc45)OC(C)CC6=O)c(O)cc(O)c3c2O)O1 (stereo unspecified)	u	u	-1%	u	-21%	18µM*	4.5µM*	u	u	-12%
CC1=C(C#N)c2nc(N)c(C#N)c(C)c2/C1=C\c1ccc(-c2ccccc2C(=O)O)o1	u	25µM*	u	25µM*	-9%	11µM*	11µM*	15%	14µM*	13µM*
CCOc1ccc(Cn2nnc(C(=O)Nc3cccc(SC)c3)c2N)cc1	-4%	x	-7%	x	-5%	x	x	x	x	x
O=C(O)C1C2C=CC(C2)C1C(=O)NCc1cccs1 (stereo unspecified)	-2%	-5%	-4%	u	-3%	i	x	x	u	x
NC(=O)c1ccc2nc(NC(=O)c3ccc(N)cc3)sc2c1	-7%	-6%	0%	-4%	-9%	-22%	x	x	u	x
COc1ccccc1C(=O)NC(=S)/C=C1/N(C)c2ccccc2C1(C)C	-1%	-34%	-5%	8%	-9%	-9%	x	x	x	x
CCOc1ccc(C(NC(=O)CC)c2c(O)ccc3ccccc23)cc1 (stereo unspecified)	x	1%	x	-18%	-8%	x	x	x	x	x
COc1ccc(Cl)cc1N1C(=O)CC(N2CCc3ccccc32)C1=O (stereo unspecified)	-3%	-2%	3%	-3%	-2%	-16%	x	x	x	x
CS(=O)(=O)C1=NSC2=NC(=O)/C(=C\c3cccn3-c3ccc(Cl)cc3)C(=N)N21	-12%	-27%[57.1 µM]	11%	u	u	-20%	x	x	14µM*	x
O=C1c2ccccc2C(=O)c2c1ccc(O)c2O	-10%	u	-16%	u	-18%	u	u	91%[57.1 µM]	u	-5%[57.1 µM]
CC1=CCC2C(=O)N(c3nc4ccccc4n3C)C(=O)C2C1 (stereo unspecified)	0%	-14%	-5%	u	3%	-12%	x	x	40µM*	x
COc1ccc(-c2nn(-c3ccccc3)cc2CNC[C@H]2O[C@@H](n3ccc(=O)[nH]c3=O)[C@H](O)[C@@H]2O)cc1	x	-7%	x	x	x	x	x	x	x	x
CC(=O)O[C@H]1CC2(C)[C@@H](C[C@@H](O)[C@H]3[C@@]4(C)CC[C@@H](O)[C@@H](C)[C@@H]4CC[C@@]32C)C1=C(CCC=C(C)C)C(=O)O (stereo partly specified)	0%	x	-2%	-7%	x	-4%	x	-8%[57.1 µM]	-25%	x
Cc1ccc2occ(/C=N/NC(=O)c3ccc(O)cc3)c(=O)c2c1	x	1%	x	46%	-1%	x	x	x	x	x
Cc1ccc(OCCN2CCN(C(=O)CCC(=O)Nc3nnc(CC(C)C)s3)CC2)cc1	-4%	-5%	5%	-1%	-3%	-10%	x	x	x	x
COc1ccc(-n2nc3cc(N)c(Br)cc3n2)cc1	x	-23%	x	-5%	-16%	x	x	x	x	x
COCCn1c(C)cc(C(=O)CSc2n[nH]c(N)n2)c1C	-13%	7%	11%	32µM*	-14%	-23%	-1%	8%	-7%[24.4 µM]	-1%
Cc1cc(C)c2nc(N(Cc3cccnc3)C(=O)Cc3ccccc3)sc2c1	2%	x	-3%	x	-12%	x	x	x	x	x
O=C(CSc1nc(NS(=O)(=O)c2ccccc2)cc(=O)[nH]1)Nc1ccc(F)cc1	0%	u	0%	u	u	u	x	x	-8%	x
O=C1CCC([N+](=O)[O-])C(c2cccc([N+](=O)[O-])c2)N1 (stereo unspecified)	-2%	-4%	0%	0.11µM*	0%	-4%	-7%	-1%	-5%[24.4 µM]	-2%
SMILES	TexasRed fluor	WRN helicase inh	TRb-SRC2 inh	APE1 inh-1	BLM helicase inh	RECQ1 inh	DNA dye displace	Endo IV inh	APE1 inh-2	APE1 FP
O=S(=O)(c1cccc(Cl)c1)c1nnn2c1nc(NC1CCCCCC1)c1sccc12	0%	x	2%	x	-3%	x	x	x	x	x
C=C(C)C(=O)Nc1cccc(C2=NOC3(C2)C[C@@H](C(N)=O)N(C(=O)CCCCC)C3)c1 (stereo partly specified)	1%	40µM*	-7%	u	-12%	25µM*	x	x	40µM*	x
COc1ccc(C(CC(=O)N2CCN(c3ccccc3)CC2)c2c(OC)cc(OC)c3c(-c4ccccc4)cc(=O)oc23)cc1 (stereo unspecified)	-4%	x	-2%	u	2%	u	52%	u	5.6µM*	8%
CCn1c(SCC(=O)NCc2ccco2)nnc1-c1cccs1	3%	-19%	8%	35µM*	-20%	-5%	u	-2%	u	-14%
Cc1nc(N=Nc2ccc(S(=O)(=O)O)cc2S(=O)(=O)O)c(COP(=O)(O)O)c(C=O)c1O	-4%	x	11%	32µM*!	-4%	-3%	x	-1%[57.1 µM]	-6%	x
CCOc1ccc(NC(=O)OC(C)C)cc1OCC	-2%[201 µM]	x	3%[201 µM]	x	x	x	x	x	x	x
COc1ccc2[nH]c(C(=O)O)c(CCN3C(=O)c4cccc([N+](=O)[O-])c4C3=O)c2c1	-3%	-10%	-3%	u	-28%	-7%	x	x	40µM*	x
COC(=O)C(Oc1ccc2c(-c3ccc(OC)cc3)cc(=O)oc2c1)c1ccccc1 (stereo unspecified)	0%	-8%	5%	-6%	-3%	-17%	x	x	x	x
Cc1ccnc(NC(=S)NC(=O)/C=C/c2ccco2)c1	-7%	-35%	-11%	u	-13%	u	x	x	x	x
